# Measured values from PubChem BioAssay.
# “And” between values parts separate entries of the source, which are not always exact repeats. Equal entries are not always repeated. Inconclusive results are not listed. The source made the active and inactive calls.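 How the source made its calls, unless noted: active means normalized viability below 100% at a tested concentration; inactive means the rest.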
# Key:
# [1] = circadian clock period modulators, cell-based, LOPAC library, luminescence reporter (AID 2774; call rule not given here;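 further: values are relative to mean of DMSO wells on each plate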); conditions: circadian reporter cells, at 7 µM, actives lie on both sides
# [2] = test system: Hepatitis C virus NS3 helicase; assay: HCV NS3 helicase inhibitors, primary screen, biochemical, fluorescence polarization, LOPAC1280 library (AID 687035; in the data active means inhibition above about 37%); conditions: Purified HCV NS3 helicase, Cy5-dT15 ssDNA binding fluorescence polarization; stronger effect = higher value; concentration not given here
# [3] = Cy5 fluorescence quenching or enhancement artefacts, artefact control for HCV NS3 helicase inhibitor project, biochemical, LOPAC1280 (AID 687037; call rule not given here); conditions: Cy5-DNA-NS3h complex fluorescence interference counterscreen
# [4] = growth inhibition of DIPG glioma cells, dose response, cell-based, SU-DIPG-IV, MIPE4.0, CellTiter-Glo, qHTS (AID 1347063; cut-off not given, nearly all actives have AC50 up to about 30 µM;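 further: compound exposure lasted 48 hours before the viability readout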); conditions: SU-DIPG-IV viability, CellTiter-Glo ATP luminescence
# [5] = viability loss in pontine glioma line – cell-based, SU-DIPG-XXV, MIPE5.0, CellTiter-Glo, qHTS, dose response (AID 1347065; cut-off not given, nearly all actives have AC50 up to about 26 µM;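 further: cells exposed to compound for 48 hours before ATP readout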); conditions: CellTiter-Glo ATP luminescence
# [6] = SU-DIPG-VI glioma cell viability, MIPE4.0 library, CellTiter-Glo luminescence, qHTS (AID 1347066; cut-off not given, nearly all actives have AC50 up to about 30 µM;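 further: cells exposed to compound for 48 hours before readout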); conditions: CellTiter-Glo ATP luminescence
# [7] = JHH-DIPG-1 glioma cell viability, MIPE5.0 library, CellTiter-Glo luminescence, qHTS (AID 1347067; cut-off not given, nearly all actives have AC50 up to about 26 µM;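 further: cells exposed to compound for 48 hours before readout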); conditions: JHH-DIPG-1 glioma viability, CellTiter-Glo ATP luminescence
# [8] = sensitizers of A549 cells to miR-34 induction, primary screen, imaging, A549 dox-inducible miR-34, nuclei and caspase counts (AID 1347080;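 active means compounds whose cell count with miR-34 switched on is under 0.7 times the count with it off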); conditions: A549 miR-34 inducible, Hoechst nuclei count, 48 h
# [9] = inhibitors of Cryptococcus chitosan production, flow cytometry, Cibacron Brilliant Red staining (AID 1347148; call rule not given here;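 further: compound exposure lasted three days at 37 degrees C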); conditions: Cryptococcus neoformans chitosan, stronger effect = lower value; at 10 µM unless noted
# [10] = phospholipid biosynthesis inhibitors in animal cells, primary screen, cell-based, LOPAC library, screen 4 (AID 1347384; call rule not given here); conditions: phospholipid biosynthesis inhibition screen, at 10 µM
# [11] = viability rescue of complex I mutant cybrids, primary screen, cell-based, galactose medium, ATP luminescence (AID 1645843;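 active means z-score of at least 1.8 in each of two replicates, scored against plate mean and spread of sample wells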;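 further: positive z means more ATP and so rescue of galactose-driven cybrid death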); conditions: complex I mutant cybrid cells, 72 h, stronger effect = higher value
# [12] = growth inhibition of DIPG glioma cells, dose response, cell-based, SU-DIPG-XIII, MIPE5.0, CellTiter-Glo, qHTS (AID 1347064; cut-off not given, nearly all actives have AC50 up to about 23 µM;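 on AC50: cells exposed to compound for 48 hours before the viability read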); conditions: SU-DIPG-XIII viability, CellTiter-Glo ATP luminescence
# [13] = SU-DIPG-XXV glioma cell viability, MIPE5.0 library, qHTS (AID 1347068; cut-off not given, nearly all actives have IC50 up to about 30 µM;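 further: cells exposed to compound for 48 hours before viability readout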)
# [14] = survival rescue of mitochondrial mutant cells in low glucose, primary screen, MELAS cybrids, Rieske KO mouse fibroblasts, CellTiter-Glo (AID 1508586;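 active means mean z-score across replicates of 1.96 or higher in either the MELAS or the Rieske mutant cell line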;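 further: z relative to plate mean and SD of compound and empty wells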)
# [15] = modifiers of HSF1 nuclear foci, imaging, Selleck Cancer Library (AID 1347162; in the data active means plate-normalised HSF1 focus index below about 0.46); conditions: human cells, at 10 µM; SSMD: measured here: HSF1 foci SSMD mean; cell count: measured here: cell number; plate-normalised HSF1 focus index: stronger effect = lower value
# [16] = ovarian cancer cell viability with rucaparib, profiling panel, oncology-focused library, rucaparib conditional (AID 1508598); conditions: patient-derived ovarian cancer cells, CellTiter-Glo viability, 144 h, stronger effect = lower value
# [17] = stronger effect = lower value, cell number ratio, induced over uninduced
# [18] = measured here: relative caspase fold change +Dox/-Dox
# [19] = measured here: total cells with miR-34 induction, stronger effect = lower value
# [20] = measured here: total cells without miR-34 induction
structure (smiles),measurement,setting,value
Cc1ccc(S(=O)(=O)N[C@@H](Cc2ccccc2)C(=O)CCl)cc1,period change,[1],-0.14 h (inactive)
same,inhibition,[2],-4% (inactive)
same,fluorescence ratio (interference),[3],1 (inactive)
same,AC50,[4],18.7 µM (active)
same,AC50,[5],18.6 µM (active)
same,AC50,[6],20.9 µM (active)
same,AC50,[7],23.5 µM (active)
same,fold change,[8]; [17],1.17 (inactive) and 1.22 (inactive)
same,fold change,[8]; [18],0.738 and 0.849
same,cell count,[8]; [19],1870 and 962
same,cell count,[8]; [20],1600 and 786
same,fold fluorescence,[9],6.27 [at 142.1 µM] (inactive)
same,outcome,[10],inactive
same,z-score,[11],-1.34 (inactive)
CCc1ccc(N(CC(C)C)S(=O)(=O)c2ccc(OCC3CCOCC3)c(CO)c2)cc1,outcome,[12],inactive
same,AC50,[5],20.9 µM (active)
O=c1cc(CN2CCOCC2)occ1OCCCCCSc1ccnc2cc(C(F)(F)F)ccc12,outcome,[4],inactive
same,AC50,[12],18.6 µM (active)
same,AC50,[5],23.5 µM (active)
same,AC50,[7],18.6 µM (active)
same,IC50,[13],20.9 µM (active)
same,fold change,[8]; [17],0.876 (inactive)
same,fold change,[8]; [18],0.509
same,cell count,[8]; [19],6290
same,cell count,[8]; [20],7180
same,z-score,"[14]; MELAS cybrid survival, CellTiter-Glo 48 h, stronger effect = higher value",-0.449 (inactive)
same,z-score,"[14]; Rieske KO mouse fibroblast survival, CellTiter-Glo 72 h",0.747
CN(C)CC[C@H](CSc1ccccc1)Nc1ccc(S(=O)(=O)NC(=O)c2ccc(N3CCN(Cc4ccccc4-c4ccc(Cl)cc4)CC3)cc2)cc1[N+](=O)[O-],AC50,[4],7.43 µM (active)
same,AC50,[5],0.934 µM (active)
same,AC50,[6],2.35 µM (active)
same,AC50,[7],16.6 µM (active)
same,IC50,[13],13.2 µM (active)
same,SSMD,[15],-3.9
same,cell count,[15],6950
same,plate-normalised HSF1 focus index,[15],0.864 (inactive)
same,viability,"[16]; at 0.000305 µM, OCI-C5x cells, with rucaparib 10 µM, 100% = cells with rucaparib alone",121% (inactive)
same,viability,"[16]; at 0.000305 µM, OCI-C5x cells, without rucaparib",119% (inactive)
same,viability,"[16]; at 0.000305 µM, OCI-P5x cells, with rucaparib 20 µM, 100% = cells with rucaparib alone",148% (inactive)
same,viability,"[16]; at 0.000305 µM, OCI-P5x cells, without rucaparib",108% (inactive)
same,viability,"[16]; at 0.00122 µM, OCI-C5x cells, with rucaparib 10 µM, 100% = cells with rucaparib alone",119% (inactive)
same,viability,"[16]; at 0.00122 µM, OCI-C5x cells, without rucaparib",124% (inactive)
same,viability,"[16]; at 0.00122 µM, OCI-P5x cells, with rucaparib 20 µM, 100% = cells with rucaparib alone",135% (inactive)
same,viability,"[16]; at 0.00122 µM, OCI-P5x cells, without rucaparib",102% (inactive)
same,viability,"[16]; at 0.00488 µM, OCI-C5x cells, with rucaparib 10 µM, 100% = cells with rucaparib alone",109% (inactive)
same,viability,"[16]; at 0.00488 µM, OCI-C5x cells, without rucaparib",114% (inactive)
same,viability,"[16]; at 0.00488 µM, OCI-P5x cells, with rucaparib 20 µM, 100% = cells with rucaparib alone",141% (inactive)
same,viability,"[16]; at 0.00488 µM, OCI-P5x cells, without rucaparib",108% (inactive)
same,viability,"[16]; at 0.0195 µM, OCI-C5x cells, with rucaparib 10 µM, 100% = cells with rucaparib alone",85.3% (active)
same,viability,"[16]; at 0.0195 µM, OCI-C5x cells, without rucaparib",114% (inactive)
same,viability,"[16]; at 0.0195 µM, OCI-P5x cells, with rucaparib 20 µM, 100% = cells with rucaparib alone",140% (inactive)
same,viability,"[16]; at 0.0195 µM, OCI-P5x cells, without rucaparib",101% (inactive)
same,viability,"[16]; at 0.0781 µM, OCI-C5x cells, with rucaparib 10 µM, 100% = cells with rucaparib alone",79.6% (active)
same,viability,"[16]; at 0.0781 µM, OCI-C5x cells, without rucaparib",103% (inactive)
same,viability,"[16]; at 0.0781 µM, OCI-P5x cells, with rucaparib 20 µM, 100% = cells with rucaparib alone",135% (inactive)
same,viability,"[16]; at 0.0781 µM, OCI-P5x cells, without rucaparib",99.6% (active)
same,viability,"[16]; at 0.313 µM, OCI-C5x cells, with rucaparib 10 µM, 100% = cells with rucaparib alone",69% (active)
same,viability,"[16]; at 0.313 µM, OCI-C5x cells, without rucaparib",46.2% (active)
same,viability,"[16]; at 0.313 µM, OCI-P5x cells, with rucaparib 20 µM, 100% = cells with rucaparib alone",121% (inactive)
same,viability,"[16]; at 0.313 µM, OCI-P5x cells, without rucaparib",96.5% (active)
same,viability,"[16]; at 1.25 µM, OCI-C5x cells, with rucaparib 10 µM, 100% = cells with rucaparib alone",62.2% (active)
same,viability,"[16]; at 1.25 µM, OCI-C5x cells, without rucaparib",91.3% (active)
same,viability,"[16]; at 1.25 µM, OCI-P5x cells, with rucaparib 20 µM, 100% = cells with rucaparib alone",130% (inactive)
same,viability,"[16]; at 1.25 µM, OCI-P5x cells, without rucaparib",91.4% (active)
same,viability,"[16]; at 5 µM, OCI-C5x cells, with rucaparib 10 µM, 100% = cells with rucaparib alone",7.96% (active)
same,viability,"[16]; at 5 µM, OCI-C5x cells, without rucaparib",22.6% (active)
same,viability,"[16]; at 5 µM, OCI-P5x cells, with rucaparib 20 µM, 100% = cells with rucaparib alone",9.56% (active)
same,viability,"[16]; at 5 µM, OCI-P5x cells, without rucaparib",75.3% (active)
Cc1c(C)n(Cc2ccc(-c3ccccc3C(=O)O)cc2)c2ccc(C(=O)N[C@@H](C)c3ccc([N+](=O)[O-])cc3)cc12,AC50,[4],0.0372 µM (active)
